# Laboratory results taken from PubChem BioAssay (Tox21).
# Inconclusive results are not listed. Entries that show only a call come without a potency. Values without a mark were called inactive. Activity calls are given as the source filed them. Unless noted, the call rests on the fitted dose curve.
# Assays:
# [1] = qHTS assay to identify small molecule agonists of the vitamin D receptor (VDR) signaling pathway - cell viability counter screen (AID 743224; active means well fitted curve in the direction sought with a large enough effect in the repeat runs; an effect the other way counts as inactive or inconclusive; further: nearly all actives have a fitted effect of over 50% in size; further: potency means the concentration at half of the fitted maximal effect)
# How it was run: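 VDR-bla cells, 4 h after plating, exposed to compounds for 16 h at 37C; viability then read in the same wells as CellTiter-Glo luminescence after 30 min at room temperature, following the bla FRET read.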
# [2] = qHTS assay to identify small molecule antagonists of the vitamin D receptor (VDR) signaling pathway - cell viability counter screen (AID 743225; active means well fitted curve in the direction sought with a large enough effect in the repeat runs; an effect the other way counts as inactive or inconclusive; further: nearly all actives have a fitted effect of over 50% in size)
# How it was run: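 In this counter screen, VDR-bla HEK 293T cells receive test compound plus 3 nM final calcitriol for 16 h at 37C. Room-temperature steps of 2 h with the beta-lactamase substrate, then 30 min with CellTiter-Glo, precede the luminescence read.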
# [3] = qHTS assay to identify small molecule agonists of the NFkB signaling pathway - cell viability counter screen (AID 1159515); further: series mostly up to about 61 µM; nearly all actives have a fitted effect of over 55% in size
# How it was run: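 NFkB-bla ME-180 cells, 2,000/well, plated overnight at 37 C; compound added for 5 hr at 37 C. Viability read in the same wells as the bla reporter, by CellTiter-Glo luminescence after 30 min at room temperature.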
# [4] = qHTS assay to identify small molecule agonists of the endoplasmic reticulum stress response signaling pathway (AID 1159516; active means well fitted activation curve with a large enough effect in the signal ratio in the repeat runs, not every such curve was filed as active; the % refers to the signal ratio)
# How it was run: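 CellSensor ESRE-bla HeLa cells, 1,500 per well, plated overnight, then exposed to compounds for 5 hr at 37 C. Beta-lactamase reporter read with LiveBLAzer B/G FRET substrate after 2 hr at room temperature, 405 nm excitation, 460 and 530 nm emission.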
# [5] = qHTS assay to identify small molecule agonists of the endoplasmic reticulum stress response signaling pathway - cell viability counter screen (AID 1159517);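 further: HeLa cells carrying an ER stress response element beta-lactamase reporter; series mostly up to about 61 µM; nearly all actives have a fitted effect of over 50% in size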
# How it was run: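 CellTiter-Glo was added to wells already read for beta-lactamase FRET, and luminescence was recorded 30 min later. Cells: ESRE-bla HeLa, 1,500 per well, compound exposure 5 hr at 37 C.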
# [6] = qHTS assay to identify small molecule antagonists of the retinoid-related orphan receptor gamma (ROR-gamma) signaling pathway - cell viability counter screen (AID 1159520; active means well fitted curve in the direction sought with a large enough effect in the repeat runs; an effect the other way counts as inactive or inconclusive; further: nearly all actives have a fitted effect of over 50% in size)
# How it was run: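 Tet-on ROR gamma CHO cells (1,000/well) were plated 4 hr, given compounds in DMSO for 2 hr at 37 C, then induced with 1 uM final doxycycline for 16 hr. Viability was read as ATP by CellTiter-Glo luminescence after 30 min.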
# [7] = molecular target: Nuclear receptor ROR-gamma (Homo sapiens) (UniProt P51449); test: qHTS assay to identify small molecule antagonists of the retinoid-related orphan receptor gamma (ROR-gamma) signaling pathway (AID 1159521; active means well fitted curve in the direction sought with a large enough effect in the repeat runs; an effect the other way counts as inactive or inconclusive; further: nearly all actives have a fitted effect of over 50% in size; further: potency means the concentration at half of the fitted maximal effect)
# How it was run: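 Screening format: cell-based luciferase reporter in CHO cells with doxycycline-inducible RORγ. Compound pre-exposure lasts 2 h, doxycycline is 1 uM final, induction runs 16 h at 37 C, and ONE-Glo luminescence is read.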
# [8] = qHTS assay to identify small molecule agonists of the AP-1 signaling pathway - cell viability counter screen (AID 1159525); further: nearly all actives have a fitted effect of over 55% in size
# How it was run: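 ME-180 AP-1-bla, 2500 cells/well, Opti-MEM + 0.5% dialyzed FBS; overnight 37 °C; cpd 15-pt titration, 5 h 37 °C; CellTiter-Glo 30 min RT; luminescence read; normalised to TOAB and DMSO controls.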
# [9] = qHTS assay to identify small molecule agonists of the AP-1 signaling pathway (AID 1159526)
# [10] = molecular target: Retinoic acid receptor RXR-alpha (Homo sapiens) (UniProt P19793); test: qHTS assay to identify small molecule agonists of the RXR signaling pathway (AID 1159527); further: nearly all actives have a fitted effect of over 35% in size
# How it was run: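 Fluorescence ratio readout (460 vs 530 nm) from GeneBLAzer RXR-alpha HEK 293T cells after 16 hr compound treatment; cells seeded 5 hr beforehand in low-serum, charcoal-stripped medium.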
# Chain of Retinoic acid receptor RXR-alpha (Homo sapiens) (P19793 whole entry, looked up): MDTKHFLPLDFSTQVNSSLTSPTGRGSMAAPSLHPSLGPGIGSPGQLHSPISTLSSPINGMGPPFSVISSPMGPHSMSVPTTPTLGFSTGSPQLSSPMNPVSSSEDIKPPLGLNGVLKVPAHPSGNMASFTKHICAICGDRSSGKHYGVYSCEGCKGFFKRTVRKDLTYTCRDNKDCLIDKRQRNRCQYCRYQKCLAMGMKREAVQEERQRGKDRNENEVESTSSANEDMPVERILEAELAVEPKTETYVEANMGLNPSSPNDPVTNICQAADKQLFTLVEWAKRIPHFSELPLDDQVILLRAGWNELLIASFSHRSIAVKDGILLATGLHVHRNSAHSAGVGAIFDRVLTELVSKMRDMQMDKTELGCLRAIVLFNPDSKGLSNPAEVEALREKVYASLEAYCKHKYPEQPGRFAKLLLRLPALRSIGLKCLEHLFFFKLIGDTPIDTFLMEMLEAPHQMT
SMILES,Potency [1],Potency [2],Potency [3],Potency [4],Potency [5],Potency [6],Potency [7],Potency [8],Potency [9],Potency [10]
O=[N+]([O-])c1ccccc1-c1ccccc1,inactive,inactive,inactive,inactive,inactive,inactive,inactive,inactive,,
CCCC[N+]1(C)CCCC1 (tested in a mixture with another compound),inactive,inactive,inactive,inactive,inactive,inactive,,inactive,inactive,inactive
O=NN(CCO)CCO,inactive,inactive,inactive,inactive,inactive,inactive,,inactive,inactive,inactive
O=[N+]([O-])c1cccc2cccc([N+](=O)[O-])c12,inactive,inactive,inactive,inactive,inactive,inactive,inactive,,inactive,inactive
Cc1ccn2nc(S(=O)(=O)Nc3c(F)cccc3F)nc2n1,inactive,inactive,inactive,inactive,inactive,inactive,,inactive,inactive,inactive
O=C(N[C@@H]1N=C(c2ccccc2F)c2cccc3c2N(CC3)C1=O)c1cc2ccccc2[nH]1,inactive,inactive,inactive,inactive,inactive,inactive,inactive,inactive,,inactive
C#CCO,inactive,inactive,inactive,inactive,inactive,inactive,,inactive,inactive,inactive
CC#C[C@]1(O)CC[C@H]2[C@@H]3C[C@H](C)C4=CC(=O)CC[C@]4(C)[C@H]3CC[C@@]21C,inactive,inactive,inactive,inactive,inactive,inactive,26.6 µM (active),inactive,,
CC(=O)[O-].CC(=O)[O-].O.O.[Zn+2],inactive,inactive,inactive,inactive,inactive,inactive,,inactive,inactive,inactive
CC(C)N(C(=O)SC/C(Cl)=C/Cl)C(C)C,inactive,inactive,inactive,inactive,inactive,inactive,inactive,inactive,,inactive
CCC1(CC)C(=O)N=C(O)NC1=O,inactive,inactive,inactive,inactive,inactive,inactive,inactive,inactive,,
CNC(=O)O/N=C(\C)C(C)S(C)(=O)=O (configuration not stated),inactive,inactive,inactive,inactive,inactive,inactive,inactive,inactive,,
CSC(C)(C)/C=N/O,inactive,inactive,inactive,inactive,inactive,inactive,inactive,inactive,inactive,
COC(=O)c1ccccc1S(=O)(=O)NC(=O)Nc1nc(C)nc(OC)n1,inactive,inactive,inactive,inactive,inactive,inactive,,inactive,inactive,inactive
COP(=O)(OC)O/C(=C\Cl)c1cc(Cl)c(Cl)cc1Cl,,,inactive,inactive,inactive,inactive,,inactive,,
OCC(Br)CBr (configuration not stated),inactive,inactive,inactive,inactive,inactive,inactive,,inactive,inactive,inactive
ClC1=C(Cl)[C@]2(Cl)[C@@H]3[C@H]4C[C@H]([C@@H]5O[C@H]45)[C@@H]3[C@@]1(Cl)C2(Cl)Cl,43.6 µM (active),inactive,inactive,inactive,inactive,inactive,27.3 µM (active),inactive,,
CC(C)NCC(O)c1ccccc1Cl (configuration not stated),inactive,inactive,inactive,inactive,inactive,inactive,,inactive,inactive,inactive
CCN(CC)CCc1c[nH]c2ccccc12,,inactive,inactive,inactive,inactive,inactive,inactive,inactive,,inactive
CSSC,inactive,inactive,inactive,inactive,inactive,inactive,inactive,inactive,,
CCCCn1cc[n+](C)c1 (tested in a mixture with another compound),inactive,inactive,inactive,inactive,inactive,inactive,,inactive,inactive,inactive
CC[C@]1(O)CC[C@H]2[C@@H]3CCC4=CCCC[C@@H]4[C@H]3CC[C@@]21C,inactive,inactive,inactive,inactive,inactive,inactive,inactive,inactive,,
COc1ccc2[nH]cc(CCN(C(C)C)C(C)C)c2c1,inactive,inactive,inactive,inactive,inactive,inactive,inactive,inactive,,
N#Cc1ccc(N(CC(N)=O)CC(F)(F)F)cc1C(F)(F)F,inactive,inactive,inactive,inactive,inactive,inactive,,inactive,inactive,inactive
C[N+]1(C)[C@@H]2CC[C@H]1CC(OC(=O)C(CO)c1ccccc1)C2 (some centres not stated),inactive,inactive,inactive,inactive,inactive,inactive,,inactive,inactive,inactive
